# Results from the supplement of paper PMC6555819.
# Legend:
# Test in all cases: PBM binding z-score (relative to random genomic background probes); higher = stronger binding; sequences stand for … in GC…GCGATTGACAGCGTAGAATGAAGG
# [1] = tested on: FXR:RXRa (NR concentration 270 nM, RXRa partner concentration 90 nM)
# Outline: (§1)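 Binding z-scores were set against random background probes. The data came from custom Agilent 4×180K protein-binding microarrays carrying double-stranded probes with 34-nt variable regions, incubated 1 h with ligand-free nuclear receptor dimers. Partner-specific antibodies detected binding, and scanned fluorescence was regression-normalized.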
# [2] = tested on: LXRa:RXRa (NR concentration 270 nM, RXRa partner concentration 90 nM)
# Outline: as §1
# [3] = tested on: LXRa homodimer (NR concentration 270 nM)
# Outline: as §1
# [4] = tested on: LXRb:RXRa (NR concentration 270 nM, RXRa partner concentration 90 nM)
# Outline: as §1
# [5] = tested on: LXRb homodimer (NR concentration 270 nM)
# Outline: as §1
# [6] = tested on: PPARa:RXRa (NR concentration 270 nM, RXRa partner concentration 90 nM)
# Outline: as §1
# [7] = tested on: PPARg:RXRa (NR concentration 180 nM, RXRa partner concentration 90 nM)
# Outline: as §1
# [8] = tested on: PPARg:RXRa 270nM:90nM, anti-RXR (NR concentration 270 nM, RXRa partner concentration 90 nM)
# Outline: as §1
# [9] = tested on: PPARg:RXRa 30nM:10nM, anti-RXR (NR concentration 30 nM, RXRa partner concentration 10 nM)
# Outline: as §1
# [10] = tested on: PPARg:RXRa 90nM:30nM, anti-RXR (NR concentration 90 nM, RXRa partner concentration 30 nM)
# Outline: as §1
# [11] = tested on: PPARg:RXRa DBDmut IVT, anti-RXR (DBD mutation: RXRa K156A/R161A, NR concentration 270 nM, RXRa partner concentration 90 nM)
# Outline: as §1
# [12] = tested on: PPARg:RXRa IVT, anti-PPARg (NR concentration 270 nM, RXRa partner concentration 90 nM)
# Outline: as §1
# [13] = tested on: PPARg DBDmut:RXRa IVT, anti-PPARg (DBD mutation: PPARg1 K132A/R137A, NR concentration 270 nM, RXRa partner concentration 90 nM)
# Outline: as §1
# [14] = tested on: PPARg DBDmut IVT, anti-PPARg (DBD mutation: PPARg1 K132A/R137A, NR concentration 270 nM)
# Outline: as §1
# [15] = tested on: PPARg homodimer (NR concentration 180 nM)
# Outline: as §1
# [16] = tested on: PXR:RXRa (NR concentration 270 nM, RXRa partner concentration 90 nM)
# Outline: as §1
# [17] = tested on: PXR homodimer (NR concentration 270 nM)
# Outline: as §1
# [18] = tested on: RARa:RXR (NR concentration 270 nM, RXRa partner concentration 90 nM)
# Outline: as §1
# [19] = tested on: RARa homodimer (NR concentration 270 nM)
# Outline: as §1
# [20] = tested on: RARb:RXRa (NR concentration 270 nM, RXRa partner concentration 90 nM)
# Outline: as §1
Sequence,PBM binding z-score [1],PBM binding z-score [2],PBM binding z-score [3],PBM binding z-score [4],PBM binding z-score [5],PBM binding z-score [6],PBM binding z-score [7],PBM binding z-score [8],PBM binding z-score [9],PBM binding z-score [10],PBM binding z-score [11],PBM binding z-score [12],PBM binding z-score [13],PBM binding z-score [14],PBM binding z-score [15],PBM binding z-score [16],PBM binding z-score [17],PBM binding z-score [18],PBM binding z-score [19],PBM binding z-score [20]
TCGAGTAGGTTAGGGGCATCCAGAATGGCGTCGA,0.419,0.286,-0.391,0.913,-0.812,1.38,0.651,2.05,1.32,1.8,1.78,1.45,-0.511,-0.719,0.537,0.349,-0.0589,0.496,-0.597,1.18
TCTATTAGTTGAATAGGGCAACCGAAACAGCGGA,0.393,0.654,-0.213,0.664,0.0451,1.16,0.438,1.92,3.61,2.81,2.01,1.19,0.574,0.929,0.658,0.411,0.0472,0.67,0.29,1.13
TCGCCTAGGTCAGATCGGGCCAGTATACGCTATA,1.75,1.2,-0.481,0.65,-0.762,1.71,0.474,1.19,1.68,1.28,1.92,1.11,-0.622,-0.724,-0.2,1.23,-0.531,1.05,-0.742,3.12
CCTATTAGTTGCCCATAAGGGCAACCGAAGCTCG,0.523,0.339,0.425,0.645,0.866,0.517,0.154,0.281,-0.263,0.0446,-0.00448,0.926,0.125,1.13,0.921,0.597,0.552,0.824,1.45,1.29
CCTAGTTGGTCAAGGTCAGACACGCTATAGGTAC,2.19,2.38,1.11,2.12,0.541,2.78,1.85,2.26,0.813,1.73,1.83,2.54,0.343,0.91,2.01,2.52,1.51,2.45,2.36,3.6
TCATATAGGTACAAGGTGAAAGTCGGTGTGGTAA,0.883,1.08,0.335,1.18,0.0749,3.3,4.66,5.75,5.85,6.21,3.23,2.75,0.878,0.815,1.21,0.845,0.358,1.25,1.19,1.12
ATATGTAGGTTATCGGGGCATTCAGTTTGCGCAT,1.18,1.49,0.936,2.57,1.81,3.95,5.76,5,2.48,4.06,7.24,7.25,3.45,3.12,2.07,1.72,3,1.04,1.6,1.7
